Source: paper PMC4336329 (PLoS ONE, 2015)
In all, about 310,000 compounds went through this assay and about 14,000 (4.5%) showed an effect of 50% or more. The effect is printed as a negative number. Many of the other results were omitted from the sample, so strong results are more common in it than they were.

These molecules were tested against human ether-à-go-go-related gene (hERG) potassium channel (human, UniProt Q12809) (assay: primary screen, population patch clamp on CHO cells stably expressing hERG; higher = less effect of the substance).
Chain of human ether-à-go-go-related gene (hERG) potassium channel (Q12809 whole entry, looked up): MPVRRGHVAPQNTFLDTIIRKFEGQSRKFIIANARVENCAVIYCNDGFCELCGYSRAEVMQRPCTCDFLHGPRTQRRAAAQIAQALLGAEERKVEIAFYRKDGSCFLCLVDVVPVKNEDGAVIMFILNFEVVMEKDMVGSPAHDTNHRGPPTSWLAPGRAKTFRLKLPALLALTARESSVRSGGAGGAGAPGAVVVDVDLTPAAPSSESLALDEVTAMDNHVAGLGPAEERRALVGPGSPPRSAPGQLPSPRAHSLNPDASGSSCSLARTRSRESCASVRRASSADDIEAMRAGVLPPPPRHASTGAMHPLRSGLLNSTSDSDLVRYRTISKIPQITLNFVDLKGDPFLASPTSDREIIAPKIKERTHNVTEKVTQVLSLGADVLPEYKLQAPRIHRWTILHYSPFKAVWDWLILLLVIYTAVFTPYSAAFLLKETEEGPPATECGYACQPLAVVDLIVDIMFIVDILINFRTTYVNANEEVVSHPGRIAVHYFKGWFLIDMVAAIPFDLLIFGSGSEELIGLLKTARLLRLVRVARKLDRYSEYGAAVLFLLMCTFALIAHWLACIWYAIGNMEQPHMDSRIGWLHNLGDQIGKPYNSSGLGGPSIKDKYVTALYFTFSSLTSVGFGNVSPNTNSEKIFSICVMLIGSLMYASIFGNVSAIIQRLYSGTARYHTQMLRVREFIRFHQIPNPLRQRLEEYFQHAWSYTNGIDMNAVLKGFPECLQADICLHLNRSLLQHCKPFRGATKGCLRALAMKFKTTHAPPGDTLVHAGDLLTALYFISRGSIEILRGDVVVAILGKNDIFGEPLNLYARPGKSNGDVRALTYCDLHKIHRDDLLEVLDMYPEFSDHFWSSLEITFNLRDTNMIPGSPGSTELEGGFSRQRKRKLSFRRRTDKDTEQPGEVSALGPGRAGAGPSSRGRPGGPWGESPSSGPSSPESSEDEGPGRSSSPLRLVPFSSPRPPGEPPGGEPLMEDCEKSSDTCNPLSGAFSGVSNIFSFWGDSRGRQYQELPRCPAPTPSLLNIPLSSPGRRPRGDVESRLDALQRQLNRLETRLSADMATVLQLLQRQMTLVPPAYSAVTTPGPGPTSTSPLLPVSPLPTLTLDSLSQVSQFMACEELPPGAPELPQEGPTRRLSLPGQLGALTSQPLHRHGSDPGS
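Note: peak tail current of the secondary pulse compared with the same well before compound.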

| Compound | hERG current change (%, negative = inhibition) at 10uM |
| --- | --- |
| COc1ccc(OCC(O)Cn2c(N3CCCCC3)nc3c2c(=O)[nH]c(=O)n3C)cc1 (centres unmarked) | -5.73% |
| Cc1c(C(=O)NCc2ccccc2CN2CCCC2)oc2ccc(F)cc12 | -74% |
| Nc1cc(=O)[nH]c(N)n1 | 15.9% |
| CCOC(=O)C1(CCCc2ccccc2)CCN(C(=O)C2CCCO2)CC1 (centres unmarked) | -25.7% |
| COc1ccccc1NS(=O)(=O)c1cccc(C(=O)NC2CCN(Cc3ccccc3)CC2)c1 | -56% |
| O=C(COc1coc(CN2CCN(c3ccccc3)CC2)cc1=O)NC1CCCC1 | -13.6% |
| O=C(C1=C[C@H](C2CC2)C[C@H](OCCCCO)O1)N1CCN(Cc2ccc3c(c2)OCO3)CC1 | -26.3% |
| CN1CCN(c2ccc([N+](=O)[O-])cc2C(=O)c2ccc(Cl)cc2)CC1 | -67.4% |
| N#Cc1nc(COc2ccc(Cl)cc2)oc1N1CCCC1 | -38.9% |
| O=C(CN1CCN(S(=O)(=O)N2CCCCC2)CC1)Nc1ccc(Br)cc1 | -78.2% |
| CCCCCn1ccc(=N)cc1.I | 11.7% |
| Nc1nc(CN2CCN(c3ccccc3)CC2)nc(N2CCCc3ccccc32)n1 | -39.6% |
| COc1ccc(NC(=O)CCCn2c(=O)c3sccc3n(Cc3cccc(C)c3)c2=O)cc1 | 12.7% |
| COC1CCN(Cc2c(C(=O)N3CCN(C4CCCCC4)CC3)nc3ccccn23)CC1 | 5.42% |
| O=C(NCC1CCCO1)C1CCN(C2CCN(Cc3cccs3)CC2)CC1 (centres unmarked) | -64.2% |
| O=C1CSC(c2ccc(F)cc2)N1c1nc2ccccc2s1 (centres unmarked) | -20.8% |
| CCOC(=O)CC(N)c1cccc([N+](=O)[O-])c1.Cl (centres unmarked) | 2.9% |
| COc1ccc(CCN(C)C(=O)C2CCCN(Cc3ccc(OC)c(OC)c3)C2)cc1OC (centres unmarked) | 9.21% |
| Cc1ccc(Oc2nc(CN3CCOCC3)nc3sc4c(c23)CCC(C)C4)cc1C (centres unmarked) | 7.99% |
| CCOc1ccc(S(=O)(=O)N2CCOCC2)cc1NC(=O)CSCC(=O)Nc1cccc(C)c1 | -11.4% |
| C=CCN1C(=O)C2C(C(=O)NC)C3C=CC2(O3)C1C(=O)NCc1ccc(OC)cc1 (centres unmarked) | 0.24% |

| Compound | hERG current change (%, negative = inhibition) at 10uM |
| --- | --- |
| CN1C(=O)/C(=C/c2ccc(C(F)(F)F)cc2)Sc2ccc(C(=O)N3CCN(c4ccccn4)CC3)cc21 | 5.11% |
| COc1ccccc1NC(=O)N(CCN1CCCC1)Cc1cc2cc(C)ccc2[nH]c1=O | -64.8% |
| COC(=O)NC1(C(=O)O)CCCC1 | -0.802% |
| CCOC(=O)C1CCCN(Cc2ccc(OCC)cc2)C1 (centres unmarked) | -42.9% |
| COc1ccc(N)cc1NC(=O)CN1CCCC1 | 19.3% |
| COCCN1CN(S(=O)(=O)c2ccc(Cl)cc2)c2nc3ccccc3nc21 | -75.9% |
| CCOc1ccc(NC(=S)N(CCN2CCOCC2)Cc2cc3cc4c(cc3[nH]c2=O)OCO4)cc1 | -34.6% |
| CC(C)c1nnc(NC(=O)c2ccc(S(=O)(=O)N3CCOCC3)cc2)s1 | 6.52% |
| CCn1cc(CN2CCC(C(=O)Nc3ccc(Oc4cccnc4)cc3)CC2)cn1 | -19% |
| O=C(CSc1nnc(-c2cccs2)n1-c1ccccc1)Nc1ccccc1 | -44.3% |
| CCOC(=O)CSc1nnc(CNc2ccc(Cl)cc2)n1-c1ccccc1 | 11.2% |
| CSc1cccc(NC(=O)/C=C/c2ccco2)c1 | 1.51% |
| Cc1c(C(=O)N2CCOCC2)oc2ccccc12 | 5.05% |
| Cc1ccc(N(C(=O)c2snc(C(N)=O)c2N)C(C(=O)NCC2CCCO2)c2ccc(C)o2)c(C)c1 (centres unmarked) | -40.9% |
| COC(=O)C1=C(c2ccc(S(C)(=O)=O)cc2)C[C@@H]2CC[C@H]1N2C(=O)N1CCCCC1 | -1.44% |
| COc1ccc(/C=C/C2=NN(C)C(=O)CC2)cc1 | 13.4% |
| Cc1ccc(NC(=O)N(CCCN2CCOCC2)Cc2cccnc2)cc1C | -10.8% |
| CN(C)Cc1cc2ccccc2c2c1COC2 | -0.493% |
| CCOc1cc(/C=C2\COc3ccccc3C2=O)ccc1OCC(=O)N(C)C | -10.3% |
| CCOC(=O)CC1CCCCN1Cc1nc(-c2ccc(F)c(OC)c2)oc1C (centres unmarked) | -65.5% |
